Results: PubChem BioAssay AID492990 (National Center for Advancing Translational Sciences (NCATS), 2010)
Activity calls are given as the source filed them.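 Rule for the calls: active = clear integrase inhibition at one or more tested doses, judged significant by the depositor; inactive = only baseline response.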

Tested on: HIV-1 integrase
Assay: Gel-Based Assay for Inhibitors of HIV Integrase: Counterscreen for TDP1
Conditions: recombinant HIV-1 integrase, 32P DNA gel densitometry; series mostly up to 333 µM; inhibition %, high = inhibition: at the top concentration
Protocol: HIV Integrase enables the HIV virus to integrate its genetic material into host cells's DNA. This particular assay was utilized as a counterscreen for inhibitors of human tyrosyl DNA phosphodiesterase I (Tdp1). See probe development summary bioassay AID 485312 for further details on the tdp1 inhibitors project.
HIV-1 integrase catalytic assay was carried out as previously described [Marchand et al. Methods in Enzymology 2001] by mixing 400 nM recombinant integrase with 20 nM [32P] radiolabeled DNA substrate in a buffer containing 50 mM MOPS, pH 7.2, 7.5 mM MgCl2, 14.3 mM 2-mercaptoethanol, and the drug of interest or 10% DMSO. Reactions were incubated at 37 degrees C for 1 h and quenched by the addition of an equal volume of gel loading dye (formamide with 0.25% bromophenol blue, 0.25% xylene cyanol and 5 mM EDTA). Reaction products were separated on a 16% polyacrylamide denaturing sequencing gel. Dried gels were exposed overnight and visualized using a Typhoon 8600 (GE Healthcare, Piscataway, NJ). Densitometry analyses were performed using the ImageQuant software from GE Healthcare.

SMILES | inhibition %, high = inhibition
O=c1c2ccc(Br)cc2nc2sc(Nc3ccc4c(c3)CCC4)nn12 | 0.7% (inactive)
O=c1c2ccccc2nc2sc(Nc3ccc4c(c3)CCC4)nn12 | 0.1% (inactive)
